KinaseGlo FLuc = counter-screen: inhibitors of Kinase-Glo firefly luciferase. Potency, µM (series often up to 38.3 µM), for the others: top-dose activity change, negative = inhibition, actives largely listed as inhibitors. hit rate 0.28% among 200,000. Q27757. AID 1379. Kinase-Glo luciferase, ATP luminescence, 8 min; also: % is scaled to controls: 0 for no effect and ±100 for the full control effect; nearly all actives have a fitted effect of over 60% in size
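Substrate mix (final 50 mM imidazole pH 7.2, 50 mM KCl, 7 mM MgCl2, 10 uM ATP, 0.01% Tween 20, 0.05% BSA) plus pin-tool compound, then Kinase-Glo detection mix; 8 min ambient, luminescence read.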
Rab9 prom act = Rab9 promoter activation; Huh7 Rab9 promoter-luciferase reporter, luminescence, 24 h; hit rate 2.8% among 320,000; Potency, µM (titrated, usually from 9.22 µM), for the others: at the top dose activation, negative = inhibition, most hits filed as activators; also: % of control where 0% means no effect; nearly all actives have a fitted effect of over 60% in size
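Luminescence from Amplite-detected luciferase (10 minutes, ambient) reports Rab9 promoter activation. Before that, stable Rab9-luciferase Huh7 cells (1500/well, reduced-serum OP-MEM I plus 10% FBS) were exposed to compound for 24 hours at 37C.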
SMN2 splice enh = enhancers of SMN2 splice variant expression; HEK293 SMN2-luciferase splicing reporter, luminescence, 30-36 h; Potency, µM (doses to about 46.1 µM), without a hit: at the top dose activity change, positive = activation, most hits filed as activators; hit rate 2.8% among 210,000; AID 1458; also: % of control where 0% means no effect; nearly all actives have a fitted effect of over 55% in size
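HEK293 cells carry an SMN2 […]–luciferase reporter in which exon 7 inclusion puts luciferase in frame. Cells were plated 10-12 h before compound addition, then incubated 30-36 h at 37C. ONE-Glo luminescence was read; sodium butyrate at 4.5 mM final served as control.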
ELG1 genotoxic = genotoxicity induction in ELG1-luciferase HEK293T cells; HEK293T ELG1-luciferase reporter, luminescence, 16 h; Potency, µM (highest dose often 46 µM), inactives show at the highest dose activity change, positive = activation, hits mostly activators; hit rate 1.3% among 330,000; also: % of control where 0% means no effect; nearly all actives have a fitted effect of over 60% in size
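Step 1: seed 2,000 HEK293T ELG1-luciferase cells per well. Step 2: add compound or DMSO, incubate 16 hr at 37 °C. Step 3: ONE-Glo, 30 min at room temperature, read luminescence.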
FLuc counter = inhibits or activates purified firefly luciferase, miR-21 counter-screen; purified FLuc, Km substrates, luminescence inhibition; P08659; Potency, µM (top dose mostly 57.5 µM), inactives show at the highest dose activity change, negative = inhibition, usual class: inhibitors; AID 588342; hit rate 6.9% among 360,000;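 also: plate controls were vehicle for no effect and reference inhibitor for full effect; nearly all actives have a fitted effect of over 55% in size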
Target sequence (P08659 whole entry, looked up): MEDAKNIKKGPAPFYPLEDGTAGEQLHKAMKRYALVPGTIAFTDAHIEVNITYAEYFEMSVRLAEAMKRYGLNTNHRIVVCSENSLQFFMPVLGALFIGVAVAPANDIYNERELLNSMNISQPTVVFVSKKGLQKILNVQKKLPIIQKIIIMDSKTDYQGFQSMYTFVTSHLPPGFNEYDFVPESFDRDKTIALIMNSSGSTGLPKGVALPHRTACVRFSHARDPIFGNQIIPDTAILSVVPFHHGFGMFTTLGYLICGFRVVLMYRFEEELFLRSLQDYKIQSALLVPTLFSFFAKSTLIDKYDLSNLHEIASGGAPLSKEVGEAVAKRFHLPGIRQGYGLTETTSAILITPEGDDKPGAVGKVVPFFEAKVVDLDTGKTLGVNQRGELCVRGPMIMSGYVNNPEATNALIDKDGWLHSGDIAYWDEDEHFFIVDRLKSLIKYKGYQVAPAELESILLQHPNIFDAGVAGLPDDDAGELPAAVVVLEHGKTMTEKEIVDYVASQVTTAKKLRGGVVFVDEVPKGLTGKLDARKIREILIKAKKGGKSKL
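Purified P. pyralis luciferase (10nM final) with 10uM D-luciferin and 10uM ATP (Km levels) in 50mM Tris acetate pH 7.5, 10mM Mg acetate, 0.01% Tween-20, 0.05% BSA; qHTS 6-point titration, ~60 µM downward; luminescence read.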
NPC1 promoter act = NPC1 promoter activation; hit rate 2.4% among 320,000; Potency, µM (titrated, usually from 9.22 µM), for inactives: at the highest dose activation, actives largely listed as activators; Huh7 NPC1 promoter luciferase reporter, 24 h; also: % of control where 0% means no effect; nearly all actives have a fitted effect of over 60% in size
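Huh7 reporter cells (NPC1 promoter driving luciferase) are dosed with compound for 24 h at 37 °C, 5% CO2; luciferase detection reagent is then added and luminescence measured after 10 min at ambient temperature.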
Starred values were filed as active, the others as inactive; u = inconclusive; x = not tested or not shown; [ ] = dose if it differs, or a comment. Shown are actives, neighbours in structure and some others; about 7.5% of the full set was active somewhere. Calls follow the shape of the dose curve; as a rule, active = well fitted curve in the direction sought with a large enough effect; inconclusive = small, poorly fitted or top-dose-only effect, or another doubt; inactive = no such curve, though single readings can be large; an effect the other way counts as inactive or inconclusive. Potency is read from the fitted curve at half-maximal effect.

SMILES | KinaseGlo FLuc | Rab9 prom act | SMN2 splice enh | ELG1 genotoxic | FLuc counter | NPC1 promoter act
O=C(COc1ccccc1)OCc1cc2ccccc2[nH]c1=O | 2% | 0% | -6% | -7% | 21µM* | -1%
CCN1C(=O)[C@H]2[C@H]3CN=C(SCc4ccc(C)cc4)N3[C@@](CC)(C(=O)OC)[C@H]2C1=O | x | x | x | 1% | x | x
COc1cccc(N2CCN(C(=O)CCCn3c(=O)[nH]c4ccc(Br)cc4c3=O)CC2)c1 | x | x | -16% | x | -13% | x
O=[N+]([O-])c1cccc(S(=O)(=O)Nc2ccc(-c3ccc(N4CCOCC4)nn3)cc2)c1 | x | 1% | x | -1% | 21µM* | 1%
O=C(Oc1ccccc1F)c1ccc2c(=O)n3c(nc2c1)CCC3 | x | 2% | x | 1% | 15µM* | -1%
CC(/C=N/NC(=O)c1n[nH]c2c1CCC2)=C\c1ccccc1 | -2% | 2% | u | 2.3µM* | 4.8µM* | 28%
O=C1c2ccccc2-c2nc3ccccc3n21 | x | u | x | 11% | 15µM* | 30%
COc1ccc(-c2csc(C)n2)cc1OC | -6% | 8% | -13% | 14% | u | 2%
CC(C)CC1c2[nH]c3ccccc3c2CCN1C(=O)c1cnccn1 (stereo not drawn) | 0% | 3.5µM* | x | u | 11µM* | 3.5µM*
O=C(Nc1ccccc1)Nc1ccc2ccccc2c1 | x | 3.5µM* | x | 14% | u | 2.5µM*
C=CCn1cccc(C(=O)Nc2ccc(OC)cc2)c1=O | -14% | u | x | 12% | u | u
Clc1ccc(-c2cc(CSc3cccc(Cl)c3)on2)cc1 | -2% | -3% | -18% | 10% | u | 1%
COC(=O)c1c(NC(=O)c2ccco2)sc(C(=O)Nc2ccc(F)cc2)c1C | 1% | 1.6µM* | u | u | -2% | 1.6µM*
COc1cc(CC2COC(c3ccc(O)c(OC)c3)C2COC(C)=O)ccc1O (stereo not drawn) | x | 0% | x | 2% | -1% | 1%
Cc1ccccc1Nc1nc(-c2sc(NC(=O)c3ccco3)nc2C)cs1 | -1% | 1% | -6% | -2% | u | 0%
COc1ccccc1/C=N/Nc1cc(C)nc(N2CCOCC2)n1 | x | 0% | x | -3% | 13µM* | 4%
O=C(NC1=NCCS1)c1cccc(NC(=O)c2ccco2)c1 | -1% | 2% | 3% | 0% | u | 11%
Cc1ccc(C(=O)COC(=O)c2cccc(O)c2)s1 | x | 4% | x | 2% | 0.43µM* | 15%
Cc1cccc(/N=C/c2c(O)[nH]c3ccccc23)n1 | -20% | 3.5µM* | u | u | 4.3µM* | u
O=C(Nc1ccccc1)O/N=C/c1ccc(F)cc1 | x | 0.79µM* | x | u | 2.4µM* | 0.63µM*
CCc1nn(CC(=O)NCCCOC)c(=O)c2cc3occc3n12 | x | x | 7% | x | 1% | x
Cc1cc(NC(=O)c2ccoc2C)ccc1Br | x | u | x | u | 7.6µM* | u
c1cnc2c(OCc3cn4cccnc4n3)cccc2c1 | -7% | 23% | 9% | u | u | 18%
Cc1cc(C)c2oc(C(=O)N3CCN(C)CC3)cc(=O)c2c1 | x | -3% | x | -1% | 0% | -8%
NC(=O)c1ccccc1NC(=O)Nc1ccc(F)c(Cl)c1 | u | 0% | 18% | 5% | 9.5µM* | -2%
SMILES | KinaseGlo FLuc | Rab9 prom act | SMN2 splice enh | ELG1 genotoxic | FLuc counter | NPC1 promoter act
CC(C)OCCCNC(=O)c1ccc(CSc2nc3cccnc3n2Cc2ccccc2)cc1 | x | x | x | x | -13% | x
COC(=O)c1c(NC(=O)c2ccco2)sc(C)c1C | 6% | -3% | u | 4% | 1% | 9%
CCc1ccc(NC(=O)COc2ccc(F)cc2C(=O)c2cnn(-c3ccccc3)c2)cc1 | x | u | x | 14% | 11µM* | 13%
Cc1nn(-c2ccccc2)c(Cl)c1/C=C/C(=O)c1ccccc1 | -4% | 0% | -18% | 18µM* | 3.8µM* | -1%
CCOc1ccc(CCNC(=O)c2ccc(-c3nc(CSc4ccccc4)c(C)o3)cc2)cc1 | x | x | x | x | 0% | x
Cc1ccccc1-c1noc(N)c1C#N | -1% | 1% | -6% | 4% | -1% | 7%
O=C(Cn1ncc2c(Cl)cccc21)NCc1cccc(Br)c1 | x | x | x | x | 4.8µM* | x
CC(=O)c1cc(C(=O)Nc2ccc3ccccc3c2)c(C)o1 | x | 2% | x | 3% | 4% | -2%
COc1ccccc1Nc1nc2ccccc2n2cnnc12 | x | 0% | x | -1% | u | 10%
O=C(Nn1c(SCc2cccc([N+](=O)[O-])c2)nc2ccccc2c1=O)c1ccccc1 | -6% | 20% | u | 14% | u | -2%
Cc1ccc(C)c(NC(=O)c2cc(C)nc3ccccc23)c1 | x | 0% | x | -3% | -2% | 0%
O=C(Nc1ccc(N2CCCCC2)cc1)c1ccccn1 | 7.9µM* | u | -77% | u | 0.067µM* | u
CCn1c(-c2ccc(N(C)C)cc2)nc2ccccc21 | -11% | u | 13µM* | 2% | 0.85µM* | u
O=C(O)c1ccc(COc2ccccc2Cl)cc1 | 2% | 24% | 12% | 2% | 21µM* | 14%
COC(=O)Cn1c(=NC(=O)c2ccc(Cl)s2)sc2cc(C)ccc21 | -10% | u | 4µM* | u | 0.13µM* | u
CCSc1nnc(NC(=O)CN2C(=O)NC3(CCCC3)C2=O)s1 | x | -11% | x | 1% | 5% | 1%
O=C(Nc1ccc2[nH]ccc2c1)c1cccs1 | x | 2µM* | x | u | 9.5µM* | 1.6µM*
NNC(=O)CSc1ncc(-c2ccccc2)[nH]1 | x | 0% | x | 8% | -4% | -5%
O=C(O)[C@H]1O[C@H]1C(=O)O | 0%[7.66 µM] | x | -13%[9.22 µM] | x | x | x
O=c1oc(C2(O)CCCCC2)cc2ccc(/C=C/c3ccc(F)cc3)cc12 | x | -5% | x | 1% | -8% | -1%
CCOC(=O)C1CCCCN1C(=O)c1oc2c(Cl)cc(C)cc2c1C (stereo not drawn) | x | 4% | x | -1% | 12µM* | 2%
Cc1cc(=O)n2nc(N3CCC(C(=O)NCCCOC(C)C)CC3)sc2n1 | x | x | 7% | x | -2% | x
COc1ccc(-c2noc(Cc3ccccc3OC)n2)cc1 | -5% | 22% | -12% | u | u | 24%
COc1ccc(CNc2nccs2)cc1OC | x | -4% | x | 1% | 10% | 0%
